High-throughput results deposited in PubChem by National Center for Advancing Translational Sciences (NCATS).
RXFP1 antagonist: qHTS Assay for Antagonists of the Relaxin Receptor RXFP1. Relaxin receptor 1 (Homo sapiens), Q9HBX9. HEK293-RXFP1, relaxin-stimulated cAMP HTRF, 30 min; hits give low values. 0.59% of 350,000 active. activity change, negative = inhibition, % at 57.5 µM;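 active means activity change of -60% or lower, but not beyond a set lower limit; inconclusive means change between -60% and -40%, or beyond the set limit; inactive means change above -40%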; further: on the % scale 0 is the no-effect control and ±100 the full control effect
Target sequence (Q9HBX9 whole entry, looked up): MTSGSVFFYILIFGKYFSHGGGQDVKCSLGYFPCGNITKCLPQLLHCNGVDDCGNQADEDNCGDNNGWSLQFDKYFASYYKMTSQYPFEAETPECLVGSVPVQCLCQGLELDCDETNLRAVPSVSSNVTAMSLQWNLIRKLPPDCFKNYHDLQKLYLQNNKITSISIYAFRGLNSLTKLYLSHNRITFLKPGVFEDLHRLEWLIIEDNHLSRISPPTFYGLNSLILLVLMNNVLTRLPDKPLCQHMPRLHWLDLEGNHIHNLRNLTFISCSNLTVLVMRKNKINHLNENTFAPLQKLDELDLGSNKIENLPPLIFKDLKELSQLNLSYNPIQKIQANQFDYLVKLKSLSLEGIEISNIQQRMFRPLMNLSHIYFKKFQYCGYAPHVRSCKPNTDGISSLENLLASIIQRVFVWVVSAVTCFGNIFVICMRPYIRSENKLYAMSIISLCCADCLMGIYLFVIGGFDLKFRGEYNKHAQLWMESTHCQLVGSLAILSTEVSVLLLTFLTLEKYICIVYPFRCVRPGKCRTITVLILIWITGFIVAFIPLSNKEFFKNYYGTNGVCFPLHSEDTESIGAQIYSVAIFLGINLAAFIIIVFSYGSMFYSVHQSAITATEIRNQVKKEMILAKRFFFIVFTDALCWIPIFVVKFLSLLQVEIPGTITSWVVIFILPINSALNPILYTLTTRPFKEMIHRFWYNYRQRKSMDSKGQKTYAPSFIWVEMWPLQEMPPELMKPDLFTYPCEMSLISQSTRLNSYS
gsp antag: qHTS for Antagonists of gsp, the Etiologic Mutation Responsible for Fibrous Dysplasia/McCune-Albright Syndrome: qHTS | Potency, µM (doses to about 76.9 µM), without a hit: at the highest dose activity change, negative = inhibition, hits mostly inhibitors | 0.4% of 340,000 active | gsp-mutant cells, cAMP HTRF, 30 min; calls by dose curve; cell line not stated here;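 further: intracellular cAMP measured with PDE inhibitor Ro 20-1724 present during compound exposure; potency means the concentration at half of the fitted maximal effect; on the % scale 0 is the no-effect control and ±100 the full control effect; nearly all actives have a fitted effect of over 65% in size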
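HTRF cAMP measurement after 30 min RT detection following 30 min, 37C compound treatment alongside […] (added as 300 uM solution) in G418-selected cells seeded at 2000/well and grown 16–24 h.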
RXFP1 ag: qHTS Assay for Agonists of the Relaxin Receptor RXFP1; 0.3% of 370,000 active; HEK293T-RXFP1 cAMP TR-FRET, 30 min; response scale: percent of porcine relaxin response, buffer zero; Potency, µM (titrated, usually from 57.5 µM), without a hit: at the top dose activation, hits mostly activators; AID 2676, 2010; Relaxin receptor 1 (Homo sapiens), Q9HBX9; further: potency means the concentration at half of the fitted maximal effect; on the % scale 0 is the no-effect control and ±100 the full control effect; nearly all actives have a fitted effect of over 60% in size
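cAMP rise read by TR-FRET after 30 min, 37C compound exposure (up to 58 uM) in RXFP1-transfected HEK293 cells with Ro 20174 present. EC50 from Hill-equation fits, with 29 nM porcine relaxin as 100% and buffer as basal.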
miR-21 act: qHTS Assay for Modulators of miRNAs and/orActivators of miR-21. Potency, µM (series often up to 38.3 µM), for the others: at the highest dose activity change, positive = activation, most hits filed as activators. HeLa miR-21 FLuc reporter, luciferase, 48 h. 340,000 tested, under 10 active;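 further: % of control where 0% means no effect; miR-21 action dims this reporter so a rising signal means less miR-21 action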
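HeLa cells stably expressing CMV-driven firefly luciferase with a downstream miR-21 binding sequence, endogenously expressing miR-21, were treated with titrations (up to about 40uM final) for 48 hours at 37 degree Celsius. Luciferase luminescence was read after lysis.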
Luc counter: Counterscreen for Luciferase (Kinase-Glo TM) Inhibition | Kinase-Glo luciferase, ATP luminescence, 8 min | Potency, µM (titrated, usually from 38.3 µM), without a hit: top-dose activity change, negative = inhibition, most hits filed as inhibitors | 0.28% of 200,000 active | AID 1379, 2008 | Luciferin 4-monooxygenase (Photuris pensylvanica), Q27757; further: potency means the concentration at half of the fitted maximal effect; on the % scale 0 is the no-effect control and ±100 the full control effect; nearly all actives have a fitted effect of over 60% in size
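Kinase-Glo luciferase light output from ATP and luciferin was measured with 10 uM ATP, within the enzyme's linear range. Buffer: 50 mM imidazole pH 7.2, 50 mM KCl, 7 mM MgCl2, 0.01% Tween 20, 0.05% BSA; luminescence read after 8 min at ambient temperature.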
gsp ag: qHTS for Agonist of gsp, the Etiologic Mutation Responsible for Fibrous Dysplasia/McCune-Albright Syndrome: qHTS; gsp mutant cells, cAMP HTRF, 30 min; Potency, µM (top dose mostly 76.9 µM), without a hit: at the top dose activation (cAMP increase), actives largely listed as activators; 0.13% of 340,000 active; active means well fitted activation curve with a large enough effect; inconclusive means small, poorly fitted or top-dose-only effect, or another doubt; inactive means no such curve, though single readings can be large or run the other way; cell line not stated here;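 further: phosphodiesterase inhibitor Ro 20-1724 added with compounds to block cAMP breakdown; potency means the concentration at half of the fitted maximal effect; nearly all actives have a fitted effect of over 60% in size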
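Cells in DMEM/10% FBS with G418 were pretreated with compounds in DMSO plus […] (300 uM stock) for 30 min at 37C. cAMP was measured by HTRF (cAMP-d2 plus anti-cAMP antibody-K) after 30 min at room temperature.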
* hit, by the source's call; u = inconclusive; x = no result shown; ! = not confirmed by another sample; [ ] = remark or other dose. In the library only some 1% were active in any assay of this set; here they are far more common. Unless noted, the call rests on the fitted dose curve; in most records, active means well fitted curve in the direction sought with a large enough effect; inconclusive means small, poorly fitted or top-dose-only effect, or another doubt; inactive means no such curve, though single readings can be large; an effect the other way counts as inactive or inconclusive.

SMILES	RXFP1 antagonist	gsp antag	RXFP1 ag	miR-21 act	Luc counter	gsp ag
CCS(=O)(=O)Nc1ccc(C2=NN(C(=O)c3ccco3)C(c3cccc(F)c3)C2)cc1 (stereo not drawn)	-20.0	22.4µM*	-0.4%	28.1%	3.1%	-17.1%
Cn1c(=O)c2sccc2n2c(CCCC(=O)NC3CCCCC3)nnc12	14.8	x	u	-27.7%	x	x
O=C1CSC(=S)N1N=Cc1cccc(OCc2ccccc2)c1	-95.4*	x	x	x	x	-54.4%
Cc1nc2c(C(=O)NCCC(C)C)cnn2c(C)c1Cc1c(F)cccc1Cl	-15.0	x	1.8%	1.7%	x	x
O=C(c1ccc(S(=O)(=O)Nc2cccc(C(F)(F)F)c2)cc1)N1CCC1	20.7	-5.5%	u	-5.7%	x	10µM*
COc1ccccc1C1c2ccc3ccccc3c2Oc2ncn(CCCO)c(=N)c21 (stereo not drawn)	-3.5	14.1%	-1.6%	-0.1%	x	9.0%
Nc1ncnc2c1ncn2[C@@H]1O[C@H](CO)[C@H](O)[C@H]1O	x	x	x	x	0.1%	x
CC(C)OCCCNc1nc(-c2ccccc2)nc2ccccc12	-21.2	u	1.7%	19.7%	x	9.8%
CC(C)c1nnc(NC(=O)c2nc(S(=O)(=O)Cc3ccccc3)ncc2Cl)s1	-71.9*!	25.1µM*	-1.3%	u	x	-3.1%[15.4 µM]
O=C(Nc1ccc(F)cc1F)Nc1csc2ccccc12	-7.8	-25.9%	1.1%	0.0%	x	-1.5%[15.4 µM]
Cc1cccc(NS(=O)(=O)c2ccc(NC(=O)N3CCCC3)cc2)c1	-4.3	x	3.2%	-0.1%	x	x
Cc1ccc(N2CCN(S(=O)(=O)N3CCCCC3)CC2)c(C)c1	-70.3*	-8.9%	-0.2%	-3.4%	-1.5%	-0.4%[15.4 µM]
CCCOc1ccc(NC(=O)CC2C(=O)N(c3ccc(Cl)cc3)C(=O)N2CCc2ccncc2)cc1 (stereo not drawn)	-8.3	x	2.3%	29.0%	x	x
COc1cc2c(cc1OC)C(COc1ccc3c(C)cc(=O)oc3c1)N(C(=O)Cc1ccccc1)CC2 (stereo not drawn)	-5.9	x	35.5µM*	-4.6%	x	x
COc1ccc(NC(=O)c2nnn(CC(=O)Nc3cc(C)cc(C)c3)c2N)c(OC)c1	x	x	1.0%	-1.6%	x	x
Cc1cccc(NC(=O)C2=C(O)c3ccccc3N(C)S2(=O)=O)c1	17.9	25.1µM*	-2.0%	-7.4%	2.5%	18.3%
COc1cc2c(cc1OC)C(COc1ccc3c(C)cc(=O)oc3c1)N(C(=O)Cc1ccc(F)cc1)CC2 (stereo not drawn)	-8.8	x	-0.2%	-8.0%	x	x
CCC(=O)NC(c1ccc(Cl)cc1Cl)c1ccc2cccnc2c1O (stereo not drawn)	-97.7*	-9.1%	0.5%	13.2%	x	10.0%
COc1ccc(CN2C(=O)c3cccnc3C2=O)cc1S(=O)(=O)N1CCOc2ccc(Cl)cc21	10.8	-1.2%	12.4%	3.3%	x	9.5%
COc1ccc(N2C(=O)C3CCCN3C2c2cccc(Br)c2)cc1 (stereo not drawn)	8.7	-0.9%	0.8%	-6.3%	-0.6%	-47.1%
COc1ccc(/C=N/Nc2ncccc2[N+](=O)[O-])c(OC)c1	-14.3	-18.0%	-0.5%	-22.4%	11.2µM*	-49.3%
CCN(CC)S(=O)(=O)c1ccc(N2CCCC2)c(NS(=O)(=O)c2ccc(F)cc2)c1	20.0	-4.3%	-1.4%	-7.4%	-0.2%	25.1µM*
Cc1ccn2cc(-c3cc4ccccc4oc3=O)nc2c1	-16.3	-0.8%	6.1%	-43.5%	10µM*	-6.6%[15.4 µM]
[ClH+][Cu][ClH+].[Cu].[OH2+]c1ccc2ccccc2c1CN1CCCCC1.[OH2+]c1ccc2ccccc2c1CN1CCCCC1	x	x	x	x	-6.6%[7.66 µM]	x
COc1ccc(C(=O)/C=C2/Sc3cc4c(cc3N2C)OCO4)cc1	4.3	2.0%	u	-21.6%	x	u
SMILES	RXFP1 antagonist	gsp antag	RXFP1 ag	miR-21 act	Luc counter	gsp ag
Cc1c(Cl)cccc1NC(=O)CCS(=O)(=O)c1ccc2c(c1)CC(C)N2C(=O)C1CC1 (stereo not drawn)	-0.3	x	1.2%	29.8%	x	x
N#Cc1ccc(-c2ccc(OCC(O)Cn3nnc4ccccc43)cc2)cc1 (stereo not drawn)	-4.7	31.6µM*	-0.4%	14.3%	2.5%	-5.0%
Cc1ccccc1CS(=O)(=O)c1ncc(Cl)c(C(=O)Nc2nnc(C(C)C)s2)n1	u	x	0.2%	u	x	x
CNc1nc(NCc2ccccc2)c2ccccc2n1	-10.1	12.7%	0.4%	18.3%	x	0.3%
c1ccc(CN2CCN(C(c3ccccc3)c3ccccc3)CC2)cc1	-103.9*	2.9%	1.4%	11.1%	x	50.2%[15.4 µM]
CSCC[C@H](NC(=O)COc1ccc(Cl)cc1)c1nc2ccccc2[nH]1	0.7	7.94µM*	-0.2%	-1.6%	-1.4%	3.5%[15.4 µM]
O=C(O)CCC(=O)Nc1ccc2ccccc2c1	x	x	x	x	-7.1%[7.66 µM]	x
CN1c2ccccc2C(O)=C(C(=S)Nc2ccc(Cl)cc2)S1(=O)=O	-4.4	28.2µM*	-1.8%	3.3%	4.6%	2.7%
CS(=O)(=O)c1nc(-c2ccc(F)cc2)cc(C(F)(F)F)n1	-21.5	-3.5%	3.1%	u	-0.2%	-15.4%
COc1cc(/C=C2\Oc3cc(O)ccc3C2=O)ccc1O	15.3	-7.4%	16.4%	-118.8%	x	28.2µM*
CCOC(=O)c1c(C)sc(-c2c(-c3ccc(OC)c(F)c3)[nH]c3c2c(=O)[nH]c(=O)n3C)c1O	-28.1	x	1.2%	-12.7%	x	x
COc1cccc(NC(=O)CN2C(=O)C3(SCC(=O)N3c3cc(C)cc(C)c3)c3ccccc32)c1 (stereo not drawn)	x	x	-2.2%	14.0%	x	x
CCOC(=O)Cc1ccc(NC(=O)N(C(C)C)C2CCN(C(C)=O)CC2)cc1	-11.7	x	-3.3%	5.0%	x	x
CCNC(=O)NCc1cccc(Cl)c1	-8.2	x	x	x	x	x
O=C(NCC(c1cccnc1)N1CCN(Cc2ccccc2)CC1)C(=O)Nc1ccc(F)cc1 (stereo not drawn)	-22.7	x	-0.7%	-58.7%	x	x
CC1=C(c2ccc(C(C)C)cc2)S(=O)(=O)N=C1N1CCC(C(=O)NCCc2ccco2)CC1	-6.5	x	0.7%	15.9%	x	x
CSc1ccc(-c2nc3cccc(C)n3c2Nc2ccc3c(c2)OCO3)cc1	-2.4	x	9.5%	-4.0%	x	x
O=C(O)CCC(=O)Nc1ccc(C(=O)OCC(=O)c2ccc(Cl)cc2Cl)cc1	-66.9*	2.8%	-0.1%	-1.9%	-1.7%	-25.4%
COC(=O)C1CCN(S(=O)(=O)c2cc3c4c(c2)C(C)C(=O)N4CCC3)CC1 (stereo not drawn)	1.6	x	8.0%	-6.0%	x	x
O=C(Nc1ccc(-n2cccc2)cc1)C1CC1	0.7	11.2µM*	-1.4%	-28.2%	1.6%	-2.3%[15.4 µM]
O=c1/c(=C/c2ccccn2)sc2nc3ccccc3n12	x	13.5%	1.1%	-56.3%	12.6µM*	-3.5%
COc1ccc(-c2csc(NC(=O)Cc3ccccc3F)n2)cc1OC	-5.8	u	0.4%	28.8%	x	-18.3%[15.4 µM]
